# Rows were chosen to be rich in hits. Some 2.8% of all compounds tested hit in one or more screens of this group.
# KDM5B inhibitor: blocks human KDM5B histone demethylase activity. Q9UGL1. KDM5B demethylase, FDH-coupled NADH fluorescence (FDH is formaldehyde dehydrogenase). Potency, µM (top dose mostly 57.7 µM), most hits filed as inhibitors. 220,000 tested, 2.6% active; active = well fitted inhibition curve with a large enough effect; inconclusive = small, poorly fitted or top-dose-only effect; inactive = no such curve, though single readings can be large or run the other way; note: potency is the fitted concentration of half-maximal effect; 0% is about no effect; nearly all actives have a fitted effect of over 70% in size
#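 Measured: NADH fluorescence change, 30 min, RT. System: KDM5BΔAP 200 nM final, H3K4me3 peptide, α-KG, Fe(II), ascorbate, NAD⁺ plus FDH, pH 7.5 HEPES. Compounds: titrated, 10 min pre-incubation with enzyme.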
# IP6K1 inhibitor: IP6K1 kinase inhibition; Q92551; IP6K1 kinase, ADP-Glo luminescence, 2 h; hits give low values; activity change, % (series mostly up to about 58 µM); 140,000 tested, 0.81% active; AID 1645851; in the data active = activity change below about -25%; note: % is set by controls: 0 for no effect and ±100 for the full control effect
# Target sequence (Q92551 whole entry, looked up): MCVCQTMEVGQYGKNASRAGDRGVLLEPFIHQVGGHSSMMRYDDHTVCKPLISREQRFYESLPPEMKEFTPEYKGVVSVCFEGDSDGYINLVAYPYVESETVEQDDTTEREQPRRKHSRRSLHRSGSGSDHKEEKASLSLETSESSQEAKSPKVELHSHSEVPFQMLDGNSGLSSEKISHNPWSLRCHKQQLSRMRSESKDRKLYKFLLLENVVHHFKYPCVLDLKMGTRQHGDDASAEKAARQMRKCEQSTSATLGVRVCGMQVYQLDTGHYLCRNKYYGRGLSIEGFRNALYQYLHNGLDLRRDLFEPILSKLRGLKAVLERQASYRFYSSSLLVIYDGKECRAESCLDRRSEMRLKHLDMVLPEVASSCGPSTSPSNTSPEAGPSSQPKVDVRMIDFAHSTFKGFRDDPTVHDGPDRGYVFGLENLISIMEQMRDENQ
#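 ADP-Glo luminescence measures ADP made by human IP6K1 during a 2 h RT reaction with ATP/IP6 (mix at 1.3 mM/130 uM); top library doses 57.5 and 19.1 uM final.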
# * = called active by the depositor; i = inactive; u = inconclusive; x = no result given.
SMILES,KDM5B inhibitor,IP6K1 inhibitor
CC(C)CN1C(=O)C(C)(C)[S+](=O)([O-])[C@H]2CN(Cc3cccc(C(=O)O)c3)C[C@@H]21,i,32.1
O=C(Nc1nc2ccc(F)cc2s1)c1nc(S(=O)(=O)Cc2ccccc2F)ncc1Cl,u,-39.7*
CN(C)C[C@@H]1CN(S(C)(=O)=O)C[C@H]1NC(=O)c1ccc2[nH]ccc2c1,u,4.6
C#CCNC(=O)C1CCCN1Cc1cccc(-c2ccc(C)c(Cl)c2)c1 (stereo not drawn),x,10.3
O=C1COc2ccc(-c3ccoc3)nc2CN1Cc1ccccc1,31.6µM*,5.3
O=C(Cc1cccc(Cl)c1)N1CCN(c2ccnc3ccnn23)CC1,x,-1.4
O=C1CCCc2c([nH]c3ccc(C4CCCCC4)cc23)C1,i,x
COc1ccc(Cl)cc1-c1ccc2c(c1)C(=O)N1CC[C@H](NC(=O)c3cccs3)[C@H]1C(=O)N2,25.1µM*,-16.7
Cc1cc(C)n(CC(=O)N[C@@H]2CN(Cc3ccccn3)C[C@H]2CN(C)C)n1,u,9.8
O=C(c1cccc2[nH]ccc12)N1CCC(n2cc(-c3nc(-c4ccccc4)no3)nn2)CC1,28.2µM*,2.5
Cc1ccc(NC(=O)COc2ccc(-c3nnc4n3CCCC4)cc2)cc1C,i,-6.6
CN(C)C[C@@H]1CN(c2ncccn2)C[C@H]1NC(=O)c1ccc(C#N)cc1,u,1.2
Cc1cccc2cc(C(=O)N3CC[C@H](CO)[C@H](O)C3)oc12,i,-9.2
CCOC(=O)C(=O)Nc1c(C(=O)Nc2ccc(OC)cc2)oc2ccccc12,i,x
CNC(=O)CCNc1c(-c2cccc(F)c2)nc2cnccn12,28.2µM*,21.9
CS(=O)(=O)c1ccc(OC[C@H]2C[C@@H](NC(=O)C3CCCC3)[C@H](O)[C@@H]2O)cc1,i,1.0
Cc1ccccc1C(=O)N1CCc2c(nc3cc[nH]n3c2=O)C1,28.2µM*,13.4
O=C1CCCN1CCCN1C(=O)[C@@H]2C[C@@H](O)CN2C2(CNC2)C1=O,i,7.5
Cc1cccc(-c2ccc3c(c2)C(=O)N2CC[C@H](NS(=O)(=O)c4cccs4)[C@H]2C(=O)N3)c1C,u,-7.3
Cc1cc(C(=O)CSc2nnc(CN3CCCC3)n2-c2ccccc2)c(C)n1CC(F)(F)F,i,x
O=C(O)c1cccc(-c2cc(C(F)(F)F)ccc2Cl)c1,i,-21.0
Cc1c(Cl)ccc2c(C(=O)O)cc(-c3ccccn3)nc12,i,x
COCCNC(=O)C1CCN(c2nc3ccccc3nc2C(F)(F)F)CC1,i,0.1
CCOc1ccccc1CN(C)C1CCc2nn(CC3CC3)c(=O)n2CC1 (stereo not drawn),i,-4.5
CCN(CC)c1ccc(C(=O)NCc2nnc3ccc(-c4ccc(OC)cc4)nn23)cc1,i,4.1
SMILES,KDM5B inhibitor,IP6K1 inhibitor
COc1ccc(-c2cnc3[nH]cc(CC(=O)NCc4cccnc4)c3c2)cc1OC,u,-15.4
O=C(NCCCl)c1ccc2ccccc2n1,i,x
COc1ccc(-c2ccnc3nc(-c4ccccc4OC)nn23)cc1OC,28.2µM*,-5.0
COc1ccc([C@@H](NC(=O)c2ccc3nccn3c2)C2CC(O)C2)cn1 (stereo partly drawn),20µM*,16.0
Cc1ccc(N2C(=O)c3n[nH]c(C)c3C2c2ccc(O)cc2)cc1 (stereo not drawn),i,x
O=C(NCCN1CCOCC1)C1c2ccccc2CC(=O)N1Cc1ccccc1 (stereo not drawn),i,-7.4
CN1C/C(=C/c2ccccc2)N2C(=O)C[C@@H](c3ccccc3)N=C12,i,x
CSc1ccc(-c2nc(CN3CCOC(CCO)C3)c(C)o2)cc1 (stereo not drawn),15.8µM*,8.9
O=C(c1ccc(N2CC3CC(C2)[C@H]2CCCC(=O)N2C3)nc1)N1CCN(c2ncccn2)CC1 (stereo partly drawn),u,7.4
COc1ccc(-c2ccc3c(c2)C(=O)N2CC[C@H](NC(=O)CCC(=O)O)[C@H]2C(=O)N3)cc1,20µM*,-7.3
CN(C)Cc1cccc(-c2cc3c(ccn3Cc3ccncc3)c(N3CCOCC3)n2)c1,39.8µM*,1.2
COc1ccc(NC(=O)C(=O)c2c(C)[nH]c3ccccc23)cc1OC,i,x
O=C(c1ccc(Cl)cc1)N1CC2(CCCN(Cc3ccc(Cl)cc3)C2)Cc2ccccc21 (stereo not drawn),i,1.1
COCCN1CCCCCC(O)c2cc(C(=O)NCCCN(C)C)ccc21 (stereo not drawn),u,1.5
CNC(=O)c1cc2cc(-c3c(C)noc3C)nc(-c3ccccc3OC)c2o1,u,-14.0
Oc1ccc(C=NCC2(c3ccccc3)CCCC2)cc1,i,x
Fc1ccc(N2CCCCC2)c(NC(=S)c2ccncc2)c1,x,-0.5
COc1ccc(CC(=O)N2CCC(N3C(=O)c4c(c(C)nn4-c4ccccc4)C3C(C)C)C2)cc1 (stereo not drawn),x,-9.5
Cn1ccc2c(C(=O)NCc3cccnc3)nc(-c3cccnc3)cc21,i,19.6
CN(C)c1ccc(C(=O)N2CCN(C(=O)c3ccc(N(C)C)cc3)[C@H](C(=O)N[C@H](Cc3c[nH]c4ccccc34)C(N)=O)C2)cc1,28.2µM*,2.7
COc1ccc(-c2ccc3c(c2)C(=O)N2CCN(C(=O)COc4ccccc4)C[C@@H]2C(=O)N3)cc1,28.2µM*,-3.3
Cc1ccc(-c2cc3c(=O)n(CCNC(=O)c4ccc5ccccc5n4)ccn3n2)cc1C,u,-4.8
CC(C)NC(=O)C1CCc2nnc(CNC(=O)Nc3cccnc3)n21 (stereo not drawn),i,15.0
COCC(=O)N1CCc2nc(-c3ccccc3)nc(-c3ccc(OC)cc3)c2C1,22.4µM*,-8.7
OCC1(CCCc2ccccc2)CCN(Cc2ccc(-n3cccn3)cc2)CC1,u,17.7
SMILES,KDM5B inhibitor,IP6K1 inhibitor
O=C1COc2ccc(-c3ccncc3)nc2CN1Cc1ccccc1,35.5µM*,4.3
CC1(C(=O)NCc2cccnc2)CN(Cc2ccccc2)Cc2ccc(N3CCOCC3)nc21 (stereo not drawn),25.1µM*,7.3
Nc1cccn2nc(-c3ccccc3)nc12,28.2µM*,12.1
COc1ccccc1CNC(=O)c1cc2c(N3CCSCC3)nc(C)cn2n1,7.08µM*,0.0
O=C(CCn1nc(-c2ccccc2)c2ccccc2c1=O)Nc1cccc(Cl)c1,i,x
CN1Cc2c(cc(N3CCOCC3)nc2-c2cccc(C(F)(F)F)c2)C1=O,i,11.1
COc1ccc(-c2ccnc3nc(-c4cccs4)nn23)cc1OC,u,-4.9
Cc1cccc(CNC(=O)c2ccc(Cn3c(SCc4ccccc4)nc4cccnc43)cc2)c1,u,-11.4
Cc1cccc(CNC(=O)c2ccc(Cn3c(SCc4cccc(F)c4)nc4cccnc43)cc2)c1,u,-52.6*
Cc1ccccc1-c1cc(C(=O)NCc2cccnc2)c2c(c1)ncn2C,u,1.2
COc1cccc(CNC(=O)C2Cn3cccc3C(=O)N2)c1 (stereo not drawn),i,-4.1
COc1cc2c(cc1OC)C(C[C@H]1CN(S(=O)(=O)c3ccc(F)cc3)CC[C@H]1CC(=O)O)=NCC2,i,5.1
CCC(CC)C(=O)N1CCC(OC2CCN(C)CC2)CC1,i,6.6
COc1ccc(-c2ccc(C(=O)N3CCC(NC(=O)Nc4ccc(C)c(F)c4)CC3)cc2)nn1,x,-5.3
CNC(=O)c1cccc(-c2cnc(Nc3ccc(F)c(Cl)c3)c3c2CCO3)c1,35.5µM*,-18.3
Cc1ocnc1C(=O)NC1CC(c2nnc(Cn3cccn3)n2C)C1 (stereo not drawn),i,2.0
Cc1ccc(S(=O)(=O)N2CCN(Cc3csc(C)n3)CC2)cc1,i,x
Cc1cnc(C(=O)N2CCC(c3nnc(CN4CCCC4)n3C3CC3)CC2)cn1,u,15.2
